CYP2C9 activ: CYP2C9 (human) activation. 96,000 compounds, 1.4% hits. AID 1024. recombinant CYP2C9, luciferin-H conversion, luminescence; stronger effect = higher value; factor 1 = untreated enzyme, 0 = blocked. activation factor at 5 µM. P11712;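 active = activation factor of 2 or more for CYP2C9 at a 5 µM dose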
Target sequence (P11712 whole entry, looked up): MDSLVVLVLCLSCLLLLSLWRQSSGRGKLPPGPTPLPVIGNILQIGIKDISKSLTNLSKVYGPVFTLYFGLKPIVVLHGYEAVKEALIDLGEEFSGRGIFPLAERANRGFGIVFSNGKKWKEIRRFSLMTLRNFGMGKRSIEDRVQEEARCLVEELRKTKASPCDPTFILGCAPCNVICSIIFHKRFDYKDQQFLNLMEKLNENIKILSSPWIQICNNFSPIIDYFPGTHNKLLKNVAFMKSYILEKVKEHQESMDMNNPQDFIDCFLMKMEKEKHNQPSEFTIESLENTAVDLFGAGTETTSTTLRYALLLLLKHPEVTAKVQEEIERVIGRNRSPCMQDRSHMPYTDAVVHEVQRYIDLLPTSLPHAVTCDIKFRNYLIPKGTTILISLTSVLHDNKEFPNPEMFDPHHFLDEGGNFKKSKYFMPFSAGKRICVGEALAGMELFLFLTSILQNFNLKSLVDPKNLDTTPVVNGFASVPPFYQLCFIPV
CYP2C19 activ: increases human CYP2C19 enzyme activity. AID 1025. P33261. recombinant CYP2C19, luciferin-H EGE luminescence; stronger effect = higher value; 0 = fully inhibited enzyme, 1 = untreated enzyme. activation factor at 5 µM. 96,000 tested, under 10 active;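 active = activation factor of at least 2 at 5 µM in the primary screen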
CYP2C9 inh: blocks human cytochrome P450 2C9 | 96,000 compounds, 20% hits | AID 777 | CYP2C9 Supersomes, luciferin-H conversion, luminescence | inhibition, % at 5 µM | P11712;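 active = blocking of liver enzyme CYP2C9 beyond about 50% at 5 µM, limit read from the data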
PostGolgi yeast: growth inhibition of a yeast mutant, post-Golgi transport screen; post-Golgi transport phenotypic cell assay; AID 739; inhibition, % at 10 µM; 98,000 compounds, 0.9% hits;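 also: yeast cells grown in 1536-well plates; yeast grown about 18 h at 30C before absorbance read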
CYP2C19 inhib: human CYP2C19 inhibition; inhibition, % at 5 µM; AID 778; 96,000 compounds, 21% hits; CYP2C19 Supersomes, luciferin-H EGE luminescence, 30 min;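 active = CYP2C19 inhibition above a set limit at 5 µM in the primary screen, cut at about 50% in these data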
PostGolgi ctrl: yeast control strain growth, post-Golgi counter-screen; efflux-deficient yeast background strain, growth absorbance A615, 16 h; inhibition, % at 10 µM; 98,000 compounds, 5% hits
Of the large screens only hits and unclear results are named; the others gave an inactive call. Rows were chosen to be rich in hits. Some 32% of all compounds tested hit in one or more screens of this group. Rule as the data show it, unless noted: active = inhibition above about 30%; inactive = the rest.

Cn1c(SCC(=O)NCCN2C(=O)CSC2=O)nc2ccccc2c1=O	none
CC1(CC(=O)O)SC(=O)NC1=O (stereo not given)	none
CCOC(=O)C1=C(c2ccccc2)N=C2SCC(=O)N2C1c1ccc(OC)c(OC)c1 (stereo not given)	none
CCOc1ccc(NC(=O)CSc2nnc(Cn3c(=O)sc4ccccc43)n2C)cc1	none (no result: CYP2C9 activ, CYP2C19 activ, CYP2C9 inh, CYP2C19 inhib)
Cc1c(C(=O)O)oc2ccc(S(=O)(=O)NCc3ccc(F)cc3)cc12	CYP2C9 inh 72
COc1ccc(NC(=S)N/N=C2/CCCc3c(C)cc(C)cc32)cc1	none
COc1ccc(N(CC(=O)N2CCCCC2)S(=O)(=O)c2c(C)nn(C)c2C)cc1	none
COc1ccc2sc(C)nc2c1NC(C)=O	CYP2C9 inh 84
COc1cc(C(=O)NCCc2ccc3c(c2)OCCO3)ccc1OCC(=O)N1CCOCC1	none
Cc1nc(N2CCN(S(=O)(=O)c3ccccc3)CC2)c2cc(-c3ccccc3)sc2n1	CYP2C9 inh 53
COC(=O)C(O)(CC(=O)c1ccc(OC)cc1)C(F)(F)F (stereo not given)	CYP2C19 inhib 62.9
COc1ccc(CCNC(=O)C2CCN(S(=O)(=O)N3CCCCC3)CC2)cc1OC	none
CCOC(=O)C1=C(c2ccccc2)N=C2SCC(=O)N2C1c1cccc(OC)c1 (stereo not given)	CYP2C9 inh 54.2, CYP2C19 inhib 87.1
CCCCN(C)S(=O)(=O)c1ccc(C(=O)Nc2nnc(-c3cccs3)o2)cc1	none
Cc1nnsc1Sc1cccc(C(F)(F)F)c1	none
COc1ccc(CNC(=O)CN(Cc2ccccc2)S(=O)(=O)c2ccc(Cl)cc2)cc1	CYP2C9 inh 96, CYP2C19 inhib 100
Cc1ccc(-c2nnn(CC(=O)N(c3ccc(F)cc3)C(C(=O)NC3CCCC3)c3ccco3)n2)o1 (stereo not given)	none
Clc1ccc(-c2nnc3sc(-c4ccco4)nn23)c(Cl)c1	none (no result: PostGolgi yeast, PostGolgi ctrl)
Cc1ccc(SCC(=O)Nc2ccc(-c3nnc(-c4ccco4)o3)cc2)cc1	CYP2C9 inh 90
O=S(=O)(Nc1ccc(S(=O)(=O)Nc2nccs2)cc1)c1ccc2c(c1)OCCO2	CYP2C9 inh 67.2
COc1ccc(C(=O)N2CCN(c3ccc(C)c(C)c3)CC2)cc1OC	none
COC(=O)CSc1cc(C(=O)c2nccn2C)c2ccccc2n1	CYP2C9 inh 52.2, CYP2C19 inhib 81.7
OC(COCc1ccc2c(c1)OCO2)CN1CCN(Cc2ccccc2)CC1 (stereo not given)	none
COc1ccccc1NC(=O)C(=O)N1N=C(C(C)C)CC1(O)C(F)(F)F (stereo not given)	none
COc1ccc(/C=N/n2c(C)cc(C)c(C(N)=O)c2=O)cc1	none
COc1cc(-c2noc(-c3ccco3)n2)cc(OC)c1OC	none
Cc1ccc(Cl)cc1N1CCN(C(=O)c2cc3c(=O)n(C)c4ccccc4c3n2C)CC1	CYP2C9 inh 98, CYP2C19 inhib 77, PostGolgi ctrl 45
Cc1noc(C)c1CSc1ccccc1C(=O)Nc1nccs1	CYP2C19 inhib 76.1
CCOC(=O)C1=C(c2ccccc2)N=c2s/c(=C\c3ccc(O)cc3)c(=O)n2C1c1cccs1 (stereo not given)	none
Cc1cc(NC(=O)CSc2ncn(-c3ccccc3)n2)no1	PostGolgi ctrl 33.2
COc1ccc(S(=O)(=O)Cc2ccc(C(=O)NCc3cccnc3)o2)cc1	CYP2C9 inh 57.9, CYP2C19 inhib 90.0
CCc1nnc(NC(=O)c2ccncc2)s1	none
Nc1ccc(CCS(N)(=O)=O)cc1	none
CCCOC(=O)CSc1nnc(-c2cc(OC)c(OC)c(OC)c2)o1	none
C=CCn1c(SCC(N)=O)nnc1-c1cc(Br)ccc1O	CYP2C19 inhib 87
O=C(CSc1nc2ccccc2s1)N1c2ccccc2Sc2ccc(Cl)cc21	none
Cc1nc2nc3c(cn2n1)C(=O)CCC3	none
S=C(NCCSCc1ccccc1Cl)Nc1ccccc1	CYP2C19 inhib 96.2
O=C(OCn1nnc2ccccc2c1=O)c1ccc2ncsc2c1	CYP2C9 inh 57.1, CYP2C19 inhib 53.3
CC(C)[C@H](NC(=O)NCc1cccs1)C(=O)O	none
COc1ccc(Cl)cc1C(=O)NNC(=O)c1cccnc1	none
Cc1c(C(=O)Nc2ccccn2)oc2ccccc12	none
C=C(C)CSc1nncn1/N=C/c1ccc(OC)cc1	CYP2C9 inh 55, CYP2C19 inhib 63
CC1CCCC(NC(=O)COC(=O)CCC2CCCC2)C1C (stereo not given)	CYP2C9 inh 64
O=C1/C(=N\O)Cc2ccccc21	none
COc1ccc(/C=N/NS(=O)(=O)c2ccc(C)cc2)cc1OC(=O)c1ccccc1	none
O=C(CN1CCN(S(=O)(=O)c2ccc(Cl)cc2)CC1)Nc1ccc2c(c1)OCCO2	none
CCCCCCCCn1c(N2CCN(c3cccc(Cl)c3)CC2)nc2c1c(=O)[nH]c(=O)n2C	CYP2C9 inh 52
COc1ccc(CN(C(=O)c2oc3ccccc3c2C)C2CCS(=O)(=O)C2)cc1OC (stereo not given)	CYP2C9 inh 95.6, CYP2C19 inhib 75.2
COC(=O)c1ccc(CSc2nnc(NCc3ccccc3)s2)o1	none
CC(C)Sc1nc(C(F)(F)F)cc(=O)n1-c1ccccc1	none
C/C(=N\NC(=O)c1cccc(Br)c1)c1cccc(NC(=O)c2ccc(C)o2)c1	none
COc1ccc(C(=O)Nc2ccc(Cl)cc2C(=O)N2CCCC(C)C2)cc1 (stereo not given)	PostGolgi yeast 65
COc1ccc(C(=O)NN(C)c2nc(-c3ccccc3)nnc2C(F)(F)F)cc1	PostGolgi ctrl 35
Cc1ccc2c(c1)N(CC(=O)c1cccc(Cl)c1)C(=O)C(C)O2 (stereo not given)	none
CN(C)c1oc(-c2ccccc2Cl)nc1C#N	CYP2C9 activ 2.8, CYP2C19 inhib 62
CCOC(=O)c1ccc(NC(=O)C2CCN(S(=O)(=O)CC)CC2)cc1	none
Cc1cccc(-c2nc3ccccc3c3nncn23)c1	CYP2C19 inhib 54
CCc1nnc(NC(=O)CSc2ncc(-c3ccccc3)[nH]2)s1	CYP2C9 inh 65.6
CCCCC1CCC(C(=O)NCc2ccc3c(c2)OCO3)CC1 (stereo not given)	none
O=C(NCc1cccnc1)C1CCCN(S(=O)(=O)c2ccc(Cl)cc2)C1 (stereo not given)	CYP2C9 inh 77, CYP2C19 inhib 85
Cc1cc2oc(=O)c3c(c2cc1OCc1nn[nH]n1)CCCC3	none
COc1ccccc1N1CCN(C(=O)COc2ccc(Cl)cc2)CC1	CYP2C9 inh 51.8, CYP2C19 inhib 80.5
CCN(CC(=O)Nc1ccc2c(c1)OCCO2)S(=O)(=O)c1ccc(C)cc1	CYP2C9 inh 76
O=C(c1cc2n(n1)C(C(F)(F)F)CC(c1ccc(F)cc1)N2)N1CCCC1 (stereo not given)	none
Cc1ccc2c(c1)c1c3n2CCCN(Cc2ccccc2)C3CCC1 (stereo not given)	CYP2C19 inhib 60.6

Assay outcomes: PubChem BioAssay, several laboratories
